Inconclusive results are not listed.

The assay in a line: qHTS for identification of novel therapeutic agents for treatment of microphthalmiaassociated transcription factor (MiT) renal cell carcinoma (RCC) (AID 1963991).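 Note: curves scaled with 100% = DMSO viability and 0% = empty wells.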 To be noted: TFE3-RCC viability, CellTiter-Glo, 48 h; measured here: UOK145 Z-AUC; stronger effect = lower value. A digest of the protocol: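 UOK109/UOK124/UOK145 (TFE3 fusions, three partners); 500 cells/well; MIPE v4.0, 1912 cpds, 11 conc.; 48 h, 37 C; CellTiter-Glo, 15 min RT; lum. Norm.: DMSO 100%, empty 0%.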
In general terms: Quantitative high-throughput screening tests each substance at several concentrations.
As to `CC=C1C2C=C(C)CC1(N)c1ccc(=O)[nH]c1C2` (stereo unspecified), the z-score was 1.2.

Turning to `COc1ccc2c(c1)CC[C@H]1[C@@H]2CC[C@]2(C)[C@@H](NCCCCCCN3C(=O)C=CC3=O)CC[C@H]12`, the z-score was found to be 0.661.

`CCNC(=O)CCCC=CC[C@@H]1[C@H](C=CC(O)CCc2ccccc2)[C@@H](O)C[C@@H]1O` (stereo partly specified) yielded a z-score of 1.41.

Regarding `N=C1SC(=Cc2ccc(-c3ccc4c(c3)C(=O)NC4=O)o2)C(=O)N1c1ccc(Br)cc1`, the z-score came to 0.868.

`CNC1[C@H](O)C(O[C@@H]2C(O)C(O[C@H]3O[C@H]([C@@H](C)NC)CC[C@H]3N)[C@@H](N)C[C@H]2N)OC[C@]1(C)O` (stereo partly specified): the z-score was found to be 0.886.

In turn, `COc1ccc(C=CC(=O)Nc2ccccc2C(=O)O)cc1OC` showed a z-score of -0.0429.

As for `COc1cc(C=CC(=O)O)ccc1O`, the z-score came out at 0.103.

For the molecule `C[C@@H]1CCO[C@H]2Cn3cc(C(=O)NCc4ccc(F)cc4F)c(=O)c(O)c3C(=O)N12`, the z-score worked out at 1.66.

With `CCN1C[C@H](C)n2c(c(O)c3c(=O)n(Cc4ccc(F)c(Cl)c4)nc(C(=O)NC)c32)C1=O`, the z-score stood at 2.87.

`CC[C@H]1OC(=O)[C@H](C)[C@@H](O[C@H]2C[C@@](C)(OC)[C@@H](O)[C@H](C)O2)[C@H](C)[C@@H](O[C@@H]2O[C@H](C)C[C@H](N(C)C)[C@H]2O)[C@](C)(O)C[C@H](C)C(=NOCOCCOC)[C@H](C)[C@@H](O)[C@]1(C)O`: the z-score worked out at 0.696.

`CCCCC[C@H](O)C=C[C@H]1[C@H](O)CC(=O)[C@H]1CCCCCCC(=O)O`: the z-score amounted to 1.28.

As for `C[C@@H](O)[C@H]1C(=O)N2C(C(=O)OCOC(=O)C(C)(C)C)=C(SC3CN(C4=NCCS4)C3)[C@H](C)[C@H]12`, the z-score was found to be 0.788.

Molecule `O=C(O)C1=NC(C(=O)O)CC(C=CN2c3cc(O)c(OC4OC(CO)C(O)C(O)C4O)cc3CC2C(=O)O)=C1` (stereo unspecified) yielded a z-score of 0.57.

As to `COc1cc2c(cc1OC)[C@@H]1Cc3ccc(OC)c(OC)c3CN1CC2`, the z-score came out at 0.612.

In turn, `CCCCCOC(=O)Nc1nc(=O)n([C@@H]2O[C@H](C)[C@@H](O)C2O)cc1F` (stereo partly specified) gave a z-score of 0.317.

As for `CO[C@H]1/C=C\O[C@@]2(C)Oc3c(C)c(O)c4c(O)c(c5c(nc6cc(C)ccn65)c4c3C2=O)NC(=O)C(C)=CC=C[C@H](C)[C@H](O)[C@@H](C)[C@@H](O)[C@@H](C)[C@H](OC(C)=O)[C@H]1C`, the z-score was 0.817.

`CN[C@H]1[C@@H](O[C@@H]2[C@H](O[C@@H]3[C@@H](O)[C@@H](O)[C@@H](N=C(N)N)[C@@H](O)[C@@H]3N=C(N)N)O[C@H](C)[C@@]2(O)C=O)O[C@@H](CO)[C@@H](O)[C@H]1O` came in with a z-score of 2.73.

`O=C(O)C1=CO[C@@H](O[C@@H]2O[C@H](CO)[C@H](O)[C@H](O)[C@H]2O)[C@@H]2C(CO)=CC[C@H]12` came in with a z-score of 0.387.

Regarding `CC(C)=CCCC(C)=CCCC(C)=CCCC(C)=CCCC(C)=CCCC(C)=CCCC(C)=CCCC(C)=CCCC(C)=CCO`, the z-score was determined as 1.27.

`CC(C)c1onc(-c2c(Cl)cccc2Cl)c1COc1ccc(C=Cc2cccc(C(=O)O)c2)c(Cl)c1` had a z-score of 0.507.

`CCC=CC[C@H]1C(=O)CC[C@@H]1CC(=O)OC` came in with a z-score of 0.356.

Molecule `CCNC(=O)[C@H]1O[C@@H](n2cnc3c(N)nc(NCCc4ccc(CCC(=O)O)cc4)nc32)[C@H](O)[C@H]1O` showed a z-score of 0.68.

`CO[C@H]1O[C@@H]2O[C@@]3(C)CC[C@@H]4[C@@H](C)CC[C@@H]([C@H]1C)[C@@]24OO3` came in with a z-score of 0.763.

Take `CC1(C)[C@H]2CC[C@]3(C)[C@@H](C(=O)C=C4[C@@H]5C[C@@](C)(C(=O)O)CC[C@]5(C)CC[C@]43C)[C@@]2(C)CC[C@@H]1O`: the z-score amounted to 0.985.

On to `CN(C)c1nc(Cc2ccc(NC(=O)c3ccc(C(F)(F)F)cc3)cc2)nc(N(C)C)c1CC(=O)O`, for which the z-score was determined as 0.741.

For the molecule `CN(CC=CC#CC(C)(C)C)Cc1cccc2ccccc12`, the z-score is 2.39.

`CO[C@H]1C=CO[C@@]2(C)Oc3c(C)c(O)c4c(O)c(c(C=NN5CCN(C)CC5)c(O)c4c3C2=O)NC(=O)C(C)=CC=C[C@H](C)[C@H](O)[C@@H](C)[C@@H](O)[C@@H](C)[C@H](OC(C)=O)[C@H]1C` had a z-score of 1.3.

For `CC(=O)OCC(=O)[C@@]12OC(C)(C)O[C@H]1C[C@H]1[C@@H]3C[C@H](F)C4=CC(=O)C=C[C@]4(C)[C@@]3(F)[C@@H](O)C[C@@]12C`, the z-score came to 0.0965.

`FC(F)(F)c1ccc(C=Cc2nc(COc3ccc(CCCCn4ccnn4)cc3)co2)cc1` registered a z-score of -1.58.

In the case of `COc1cc(CNC(=O)CCCCC=CC(C)C)ccc1O`, the z-score came to 0.0429.

With `CN[C@@H]1[C@@H](O)[C@@H](O[C@@H]2[C@@H](O)[C@H](O[C@H]3O[C@H](CN)[C@@H](O)[C@H](O)[C@@H]3O)[C@@H](N)C[C@@H]2NC(=O)[C@@H](O)CN)OC[C@]1(C)O`, the z-score was 0.614.

The values are drawn from PubChem BioAssay (NCATS).
